Data from PubChem BioAssay (NCATS).
A number with no mark means an inactive call. Results filed as inconclusive are left out. The list shows a part of the results. Calls of active or inactive are those of the source. Unless noted, calls come from the whole dose curve; as a rule, active = well fitted curve in either direction with a large enough effect (not every such curve was filed as active); inconclusive = small, poorly fitted or top-dose-only effect, or another doubt; inactive = flat fitted curve, though single readings scatter.

Tests used:
[1] = target: Lysosomal acid glucosylceramidase (Homo sapiens) (UniProt P04062); assay: Glucocerebrosidase-p2 (AID 348; in the data active = potency below about 10 µM; note: potency is the fitted concentration of half-maximal effect); conditions: purified GBA, blue fluorogenic substrate, 40 min
Lysosomal acid glucosylceramidase (Homo sapiens), sequence (P04062 whole entry, looked up): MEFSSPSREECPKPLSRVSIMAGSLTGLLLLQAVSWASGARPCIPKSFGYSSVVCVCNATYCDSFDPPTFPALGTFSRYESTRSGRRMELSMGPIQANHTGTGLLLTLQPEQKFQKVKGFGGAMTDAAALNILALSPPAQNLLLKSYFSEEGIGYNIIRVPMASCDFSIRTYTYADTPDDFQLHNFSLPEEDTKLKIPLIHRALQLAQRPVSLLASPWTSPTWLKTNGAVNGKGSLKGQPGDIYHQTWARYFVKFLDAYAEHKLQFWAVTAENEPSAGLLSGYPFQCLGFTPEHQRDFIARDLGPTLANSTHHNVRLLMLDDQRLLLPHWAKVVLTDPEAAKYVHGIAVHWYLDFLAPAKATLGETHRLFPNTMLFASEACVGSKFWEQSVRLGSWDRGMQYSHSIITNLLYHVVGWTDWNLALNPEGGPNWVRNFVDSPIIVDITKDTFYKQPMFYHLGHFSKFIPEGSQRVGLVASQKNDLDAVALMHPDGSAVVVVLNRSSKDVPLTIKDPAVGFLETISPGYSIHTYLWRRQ
How it was run: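 Normal human glucocerebrosidase (0.2 nM) with blue fluorogenic substrate (80 uM final) in citrate/phosphate pH 5.9 with 10mM sodium taurocholate, 0.01% tween-20; 40 min RT, NaOH/glycine stop; fluorescence Ex 365/Em 440; AC50 from a titration from 0.6 nM upwards.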

[2] = AP1 Signaling Pathway (AID 357); conditions: ME-180 AP-1-bla reporter, EGF-induced, beta-lactamase ratio, 5 h; at 7.69 µM (top of the series) unless noted;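 note: ME-180 reporter cells stimulated with EGF at its EC50 level; % is set by controls: 0 for no effect and ±100 for the full control effect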
How it was run: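 First, ME-180 AP-1-bla cells were cultured overnight at 37 °C in low-serum Opti-MEM. Next, titrated compounds with EC50 EGF were incubated 5 hours. Finally, CCF4 was added for 2.5 hours and the 460/530 nm ratio recorded.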

[3] = target: Cytochrome P450 1A2 (Homo sapiens) (UniProt P05177); assay: p450-cyp1a2 (AID 410; calls by dose curve; note: potency is the fitted concentration of half-maximal effect;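 for activity change, negative = inhibition: -100% = full effect of reference inhibitor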)
Cytochrome P450 1A2 (Homo sapiens), sequence (P05177 whole entry, looked up): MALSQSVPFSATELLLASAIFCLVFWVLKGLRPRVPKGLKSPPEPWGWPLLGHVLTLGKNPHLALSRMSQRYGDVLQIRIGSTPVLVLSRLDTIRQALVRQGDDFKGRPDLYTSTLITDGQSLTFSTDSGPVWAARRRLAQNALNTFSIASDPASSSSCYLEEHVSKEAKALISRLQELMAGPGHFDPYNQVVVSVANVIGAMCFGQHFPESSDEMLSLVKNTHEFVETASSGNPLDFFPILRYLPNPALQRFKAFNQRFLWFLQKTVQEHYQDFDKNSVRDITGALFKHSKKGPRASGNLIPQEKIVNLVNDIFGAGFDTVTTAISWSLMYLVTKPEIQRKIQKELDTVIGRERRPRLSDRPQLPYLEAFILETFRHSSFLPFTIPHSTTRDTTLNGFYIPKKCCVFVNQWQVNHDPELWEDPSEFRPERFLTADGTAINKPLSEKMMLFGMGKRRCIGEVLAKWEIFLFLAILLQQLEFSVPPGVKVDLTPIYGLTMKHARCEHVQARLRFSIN
How it was run: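 20nM CYP1A2, 100uM Luciferin-ME (=Km), 100mM KPO4; cpd 10 min RT; +NADPH regen, 60 min RT; stop/detect 20 min; luminescence. Normalized to furafylline 57 uM = full inhibition.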

[4] = NFAT Signaling Pathway (AID 444); conditions: Jurkat NFAT-bla M1, carbachol, beta-lactamase ratio, 5 h; at 7.69 µM (top of the series) unless noted;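 note: carbachol stimulus at about its EC50 of 1 µM final; % is set by controls: 0 for no effect and ±100 for the full control effect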
How it was run: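 Read-out: CCF4 FRET ratio (460 nm/530 nm) after 1 h RT dye loading, used for %activity and AC50 from titration series. Cells: Jurkat NFAT-β-lactamase/M1 line, treated with compound plus 1 uM carbachol for 5 h, 37 °C.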

[5] = Stat Signaling Pathway (AID 446); conditions: ME-180 (cervical carcinoma) SIE beta-lactamase reporter, IL-6 stimulated, 5 h; at 7.69 µM (top of the series) unless noted;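 note: ME-180 cervical cancer cells given 40 pM IL-6 alongside compound; SIE-controlled beta-lactamase reporter measured as 460/530 nm FRET emission ratio; % is set by controls: 0 for no effect and ±100 for the full control effect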
How it was run: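 FRET read-out (405 nm excitation, 460/530 nm emission) of a beta-lactamase reporter under a STAT-inducible element in ME-180 cervical carcinoma cells. Cells with compound receive 40 pM IL-6 for 5 h. Values are normalised to AC90 stimulation and AC90 JAK-inhibitor controls.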

[6] = target: Glucocorticoid receptor (Homo sapiens) (UniProt P04150); assay: GR-GFP Redistribution (AID 450;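 active = compounds whose dose series gives a full or clear partial fitted curve of increased nuclear translocation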; note: potency is the fitted concentration of half-maximal effect); conditions: U2OS GR-GFP nuclear translocation, laser cytometry, 2 h
Glucocorticoid receptor (Homo sapiens), sequence (P04150 whole entry, looked up, the tested form may be a part): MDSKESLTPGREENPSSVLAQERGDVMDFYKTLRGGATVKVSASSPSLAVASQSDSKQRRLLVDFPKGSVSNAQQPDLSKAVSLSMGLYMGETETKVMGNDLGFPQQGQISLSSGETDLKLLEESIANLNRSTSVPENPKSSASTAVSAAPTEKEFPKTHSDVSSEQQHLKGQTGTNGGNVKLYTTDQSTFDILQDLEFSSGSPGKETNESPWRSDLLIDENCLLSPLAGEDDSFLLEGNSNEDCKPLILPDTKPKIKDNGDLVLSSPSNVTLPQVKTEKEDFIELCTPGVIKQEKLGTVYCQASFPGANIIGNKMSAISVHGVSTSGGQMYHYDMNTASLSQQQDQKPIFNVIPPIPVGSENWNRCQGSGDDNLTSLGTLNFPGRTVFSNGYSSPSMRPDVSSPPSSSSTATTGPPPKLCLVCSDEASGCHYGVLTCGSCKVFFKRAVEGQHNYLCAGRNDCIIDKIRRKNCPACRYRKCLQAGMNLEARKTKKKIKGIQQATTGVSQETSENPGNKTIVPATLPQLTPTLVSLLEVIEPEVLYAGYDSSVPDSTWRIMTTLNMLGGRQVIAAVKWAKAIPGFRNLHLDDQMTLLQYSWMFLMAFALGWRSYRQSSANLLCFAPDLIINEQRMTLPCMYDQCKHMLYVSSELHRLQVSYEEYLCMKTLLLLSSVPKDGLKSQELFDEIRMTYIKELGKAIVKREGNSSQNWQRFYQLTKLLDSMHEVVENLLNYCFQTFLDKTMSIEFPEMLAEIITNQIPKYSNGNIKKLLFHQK

[7] = target: Glucocorticoid receptor (Homo sapiens) (UniProt P04150); assay: GR-EFC Redistribution (AID 451; calls by dose curve; note: potency is the fitted concentration of half-maximal effect); conditions: CHO-K1 GR-EFC translocation, beta-gal luminescence, 2 h
How it was run: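 Translocation of GR-ED fusion to nuclear EA restores b-gal, read by luminescence after 1 h room-temperature detection. Engineered CHO-K1 biosensor cells, 1,000/well, exposed 2 h at 37 C to titrations up to 46 uM final.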

[8] = target: Mitogen-activated protein kinase 10 (Mus musculus) (UniProt Q61831); assay: JNK3 AlphaScreen Assay (AID 530);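 note: kinase came from lysate of stimulated human HepG2 cells; signal reports phosphorylation of biotinylated GST-cJun 1-79 at Ser73 with 10 µM ATP; % is set by controls: 0 for no effect and ±100 for the full control effect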
How it was run: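 Kinase buffer: 20 mM Tris-HCl pH 7.6, 10 mM MgCl2, 1 mM DTT, 0.1 mM Na3VO4, 0.01% Tween-20; ATP 10 uM. Substrate biotin-GST-cJun(1-79), enzyme from activated HepG2 lysates. Detection by Ser73 phospho-antibody AlphaScreen.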

[9] = target: Fructose-bisphosphate aldolase A (Oryctolagus cuniculus) (UniProt P00883); assay: qHTS Assay for Inhibitors of Fructose-1,6-bisphosphate Aldolase from Giardia Lamblia: Rabbit FBPA Selectivity (AID 2794; active = well fitted curve in the direction sought with a large enough effect; an effect the other way counts as inactive or inconclusive; note: % is set by controls: 0 for no effect and ±100 for the full control effect; nearly all actives have a fitted effect of over 60% in size)
Fructose-bisphosphate aldolase A (Oryctolagus cuniculus), sequence (P00883 whole entry, looked up): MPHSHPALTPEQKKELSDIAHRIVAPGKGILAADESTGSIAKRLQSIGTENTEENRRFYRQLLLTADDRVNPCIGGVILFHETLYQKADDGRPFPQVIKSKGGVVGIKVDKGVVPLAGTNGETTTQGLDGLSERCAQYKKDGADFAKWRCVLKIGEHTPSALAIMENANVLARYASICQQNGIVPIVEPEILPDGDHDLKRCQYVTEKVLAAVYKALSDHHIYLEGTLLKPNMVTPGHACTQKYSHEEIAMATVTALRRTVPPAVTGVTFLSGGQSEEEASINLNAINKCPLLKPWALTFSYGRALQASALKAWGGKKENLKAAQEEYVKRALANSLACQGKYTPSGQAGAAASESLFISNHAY
How it was run: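 To triage Class I aldolase inhibitors, rabbit FBPA activity is followed through a glyceraldehyde-3-phosphate-linked enzyme cascade feeding AmpLite Red. Compounds (up to 57.5 uM final) sit 10 min with coupling enzymes before substrate; fluorescence is read 20 min later.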

[10] = target: 3',5'-cyclic-AMP phosphodiesterase 4B (Homo sapiens) (UniProt Q07343); assay: qHTS Assay for Inhibitors of PDE-IV (AID 607; active = well fitted activation curve with a large enough effect in the main read-out, with a control signal flat, not every such curve was filed as active; note: % of control where 0% means no effect)
3',5'-cyclic-AMP phosphodiesterase 4B (Homo sapiens), sequence (Q07343 whole entry, looked up): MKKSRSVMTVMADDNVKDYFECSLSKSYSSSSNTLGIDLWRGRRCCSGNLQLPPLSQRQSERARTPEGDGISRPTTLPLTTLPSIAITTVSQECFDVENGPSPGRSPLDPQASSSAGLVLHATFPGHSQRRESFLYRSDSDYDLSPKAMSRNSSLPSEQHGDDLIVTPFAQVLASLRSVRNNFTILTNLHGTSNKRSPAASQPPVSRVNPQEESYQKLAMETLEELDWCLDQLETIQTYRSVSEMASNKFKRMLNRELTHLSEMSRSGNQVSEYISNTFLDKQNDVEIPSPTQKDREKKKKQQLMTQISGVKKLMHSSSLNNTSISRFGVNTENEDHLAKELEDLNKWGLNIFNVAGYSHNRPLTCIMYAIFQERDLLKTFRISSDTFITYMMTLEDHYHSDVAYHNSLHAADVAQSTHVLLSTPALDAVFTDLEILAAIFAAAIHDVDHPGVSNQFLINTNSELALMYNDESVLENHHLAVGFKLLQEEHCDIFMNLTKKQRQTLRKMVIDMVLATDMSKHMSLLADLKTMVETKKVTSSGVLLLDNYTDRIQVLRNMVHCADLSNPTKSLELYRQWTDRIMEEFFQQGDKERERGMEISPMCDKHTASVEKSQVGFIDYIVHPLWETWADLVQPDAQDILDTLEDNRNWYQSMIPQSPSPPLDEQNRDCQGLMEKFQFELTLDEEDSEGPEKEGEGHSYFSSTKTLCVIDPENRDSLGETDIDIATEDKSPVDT
How it was run: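 Cell-based read-out of cAMP via a modified cyclic nucleotide-gated channel and membrane potential dye (535/590 nm) in HEK293 cells expressing PDE4 endogenously. Compounds tested up to 22.9 uM final; 100 uM RO 20-1724 reference.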

[11] = target: Cytochrome P450 3A4 (Homo sapiens) (UniProt P08684); assay: qHTS Assay for Inhibitors and Substrates of Cytochrome P450 3A4 (AID 884; active = well fitted curve in the direction sought with a large enough effect; an effect the other way counts as inactive or inconclusive; note: potency is the fitted concentration of half-maximal effect; nearly all actives have a fitted effect of over 50% in size)
Cytochrome P450 3A4 (Homo sapiens), sequence (P08684 whole entry, looked up): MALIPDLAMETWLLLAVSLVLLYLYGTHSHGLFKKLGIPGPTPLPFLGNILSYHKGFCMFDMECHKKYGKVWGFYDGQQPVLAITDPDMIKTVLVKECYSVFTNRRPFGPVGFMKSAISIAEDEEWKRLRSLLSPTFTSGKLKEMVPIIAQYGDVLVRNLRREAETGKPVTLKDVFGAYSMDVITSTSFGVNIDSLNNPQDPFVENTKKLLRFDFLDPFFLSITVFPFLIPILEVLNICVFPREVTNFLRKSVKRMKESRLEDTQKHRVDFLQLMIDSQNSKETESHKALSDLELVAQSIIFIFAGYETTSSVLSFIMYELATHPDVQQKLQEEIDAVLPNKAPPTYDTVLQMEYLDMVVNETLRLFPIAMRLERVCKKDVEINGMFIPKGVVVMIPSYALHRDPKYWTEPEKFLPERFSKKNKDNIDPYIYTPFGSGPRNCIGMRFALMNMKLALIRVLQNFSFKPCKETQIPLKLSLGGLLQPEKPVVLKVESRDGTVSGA
How it was run: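 Luminescent readout of luciferin produced by CYP3A4 (20 nM) dealkylation of Luciferin-PPXE, 25 uM (its KM). NADPH-driven reaction ran 60 min at RT after 10 min compound preincubation; data scaled to 57 uM ketoconazole as 100% inhibition.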

[12] = target: Cytochrome P450 3A4 (Homo sapiens) (UniProt P08684); assay: qHTS Assay for Activators of Cytochrome P450 3A4 (AID 885; active = well fitted curve in the direction sought with a large enough effect; an effect the other way counts as inactive or inconclusive; note: nearly all actives have a fitted effect of over 65% in size)
How it was run: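 Luminescent readout of luciferin formed from 25 uM Luciferin-PPXE (KM level) by 20 nM CYP3A4 in 200 mM KPO4, with 60 min NADPH-driven reaction at room temperature after 10 min compound exposure. Ketoconazole (57 uM) defined 100% inhibition.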

[13] = Confirmation and Secondary Assay for Modulators of Hemoglobin Beta Chain Splicing at IVS2 654 locus (AID 910; active = well fitted curve in the direction sought with a large enough effect; an effect the other way counts as inactive or inconclusive;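 note: HeLa cells stably carrying EGFP split by mutant beta-globin IVS2-654 intron; per-well total GFP intensity by laser scanning cytometry after 2-day treatment; % of control where 0% means no effect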)
How it was run: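 Readout: per-well total peak green fluorescence (488 nm ex, 500–520 nm em) from objects 5–250 µm, reflecting correct splicing of an EGFP-654 reporter. Compounds were applied for 2 days at 37 °C to overnight-plated HeLa EGFP-654 cells; controls were DMSO and 500 nM IVS2-654 PNA.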

[14] = Confirmation and Secondary Assay for Modulators of Hemoglobin Beta Chain Splicing at IVS2 705 locus (AID 930; active = well fitted curve in the direction sought with a large enough effect; an effect the other way counts as inactive or inconclusive;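 note: HeLa cells stably expressing the EGFP-705 splicing reporter; GFP fluorescence per well restored by corrected splicing of the IVS2-705 intron in EGFP; % of control where 0% means no effect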)
How it was run: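 First, HeLa EGFP-705 cells are seeded at 500/well in Optimem with 2% FCS and left overnight. Next, compound or DMSO is added for 2 days. Finally wells are laser-scanned and total peak GFP intensity scored.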

[15] = target: Ubiquitin carboxyl-terminal hydrolase 1 (Homo sapiens) (UniProt O94782); assay: Inhibitors of USP1/UAF1: Pilot qHTS (AID 504865; active = well fitted curve in the direction sought with a large enough effect; an effect the other way counts as inactive or inconclusive;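 note: rhodamine fluorescence freed from ubiquitin-rhodamine substrate followed over time; top concentration of the series differs between compounds; % is set by controls: 0 for no effect and ±100 for the full control effect; nearly all actives have a fitted effect of over 35% in size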)
Ubiquitin carboxyl-terminal hydrolase 1 (Homo sapiens), sequence (O94782 whole entry, looked up): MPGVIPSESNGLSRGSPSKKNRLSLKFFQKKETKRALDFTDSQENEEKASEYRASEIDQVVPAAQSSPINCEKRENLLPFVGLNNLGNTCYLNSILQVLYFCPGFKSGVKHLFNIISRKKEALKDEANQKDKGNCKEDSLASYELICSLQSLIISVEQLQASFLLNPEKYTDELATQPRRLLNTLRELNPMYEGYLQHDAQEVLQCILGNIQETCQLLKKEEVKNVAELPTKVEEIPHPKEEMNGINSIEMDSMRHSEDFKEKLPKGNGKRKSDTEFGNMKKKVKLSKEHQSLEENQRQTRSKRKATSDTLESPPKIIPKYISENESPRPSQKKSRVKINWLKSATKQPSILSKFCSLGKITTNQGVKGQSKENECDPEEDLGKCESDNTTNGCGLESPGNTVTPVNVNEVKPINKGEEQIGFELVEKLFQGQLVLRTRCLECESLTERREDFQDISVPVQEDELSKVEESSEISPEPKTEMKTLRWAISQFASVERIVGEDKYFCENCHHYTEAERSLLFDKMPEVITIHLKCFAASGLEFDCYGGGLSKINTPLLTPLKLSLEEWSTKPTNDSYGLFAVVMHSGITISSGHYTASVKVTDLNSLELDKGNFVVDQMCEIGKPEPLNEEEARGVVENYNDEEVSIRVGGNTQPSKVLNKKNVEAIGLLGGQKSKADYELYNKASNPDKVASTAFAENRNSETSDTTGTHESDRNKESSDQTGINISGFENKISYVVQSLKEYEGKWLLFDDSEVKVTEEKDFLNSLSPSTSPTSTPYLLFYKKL
How it was run: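 USP1/UAF1 complex at 1 nM preincubated 15 min at room temperature with compound, then Ub-Rho substrate added at 150 nM final. Fluorescence (480/540 nm) read kinetically in 50 mM HEPES pH 7.8, 0.5 mM EDTA, 1 mM TCEP, 0.1 mg/ml BSA, 0.01% Tween-20.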

SMILES | Potency [1] | activity change, negative = inhibition [2] | Potency [3] | activity change, negative = inhibition [4] | activity, negative = inhibition [5] | Potency [6] | Potency [7] | Potency [8] | outcome [9] | Potency [10] | Potency [11] | Potency [12] | outcome [13] | outcome [14] | Potency [15] | activity change, negative = inhibition [3]
O=P(O)(CCP(=O)(O)c1ccccc1)c1ccccc1 | > 11.4 µM | -9.71% | inactive | 12.9% | 1.66% | > 46 µM | > 9.22 µM | inactive |  |  |  |  |  |  |  | 
Cc1ccc(S(=O)(=O)N[C@H](CO)C(=O)O)cc1 | > 11.4 µM | 1.84% | inactive | -20.5% | 0.571% | > 46 µM | > 9.22 µM | inactive |  |  |  |  |  |  |  | 
COc1ccc(Cl)cc1C(=O)NNC(=O)c1nc2nc(C)cc(C)n2n1 |  |  |  |  |  |  |  |  | inactive |  |  |  |  |  |  | 
CNc1ncncc1-c1ccc(C(=O)N(C)C)cc1 | > 11.4 µM | -7.23% | 15.8 µM (active) | 7.99% | 8.34% | > 46 µM | > 46 µM | inactive |  | inactive | 5.01 µM (active) | inactive | inactive | inactive | inactive | 
CN(C)c1ccc(-c2nc(N3CCNCC3)c3ccccc3n2)cc1 | > 11.4 µM | -12.7% | 10 µM (active) | 5.32% | 23.9% | > 46 µM | > 46 µM | inactive |  |  |  | inactive | inactive | inactive | inactive | 
O=C(CN1C(=O)c2ccccc2C1=O)NC1(C(=O)O)CCCC1 | > 11.4 µM | -5.19% |  | -0.506% | 7.15% | > 46 µM | > 9.22 µM | inactive |  | inactive |  |  |  |  |  | -2.1% [at 2.29 µM]
CC1=C(CC[C@H](C)CO)O[C@@H]2C[C@@H]3[C@H]4CC[C@H]5C[C@@H](O)CC[C@]5(C)[C@@H]4CC(=O)[C@@]3(C)[C@@H]12 | > 11.4 µM | 12.3% |  | -4.84% | -18.7% | > 46 µM | > 9.22 µM | inactive |  | inactive |  |  |  |  |  | -21.1% [at 2.29 µM]
